In experiment [1] the test system is Wnt5a (protein binding on small-molecule microarray). Nature of the experiment: small molecules binding Wnt5a protein – biophysical, small-molecule microarray, 635/667 nm fluorescence, primary screen (AID 1142).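 Further: fluorescence read at 667 nm with signal to noise per printed feature.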 The following applies: 635 nm fluorescence, higher = more signal.
A short description of experiment [2]: ATP-based viability of Huh7 replicon cells – cell-based, CellTiter-Glo luminescence, basal, 48 h, cytotoxicity control for HCV replication inhibitor project, primary screen (AID 1143).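 Further: Huh7 hepatoma cells carrying a hepatitis C replication reporter with no stimulus; test concentration not given here.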 To be noted: higher = more signal, called active from +8 up or from −8 down. Background: Replicon systems follow genome replication, usually without infectious particles.
Experiment [3] can be described thus: Pseudomonas biofilm growth suppression – PAO1 strain, BacTiter-Glo luminescence, LB-PBS, primary screen (AID 1144). To be noted: P. aeruginosa PAO1 biofilm, 12 h, higher = more signal.
Experiment [4] can be described thus: basal CRE-LacZ reporter activity in PC12 – cell-based, unstimulated, primary screen (AID 1145). The following applies: no forskolin, luminescence, 4.5 h, higher = more signal, called active from +8 up or from −8 down.
Experiment [5] in a line: forskolin-driven CRE-LacZ activity in PC12 – cell-based, CRE-LacZ reporter, forskolin-stimulated, primary screen (AID 1146).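 Further: PC12 cells with 6xCRE LacZ reporter stimulated by forskolin 10 µM; beta-galactosidase reporter signal reflecting CREB driven transcription.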 The following applies: luminescence, 4.5 h, higher = more signal, called active from +8 up or from −8 down.
Experiment [6] addresses Streptavidin (Streptomyces avidinii) (UniProt P22629). Nature of the experiment: compounds binding control protein streptavidin – biophysical, small-molecule microarray, 635/667 nm fluorescence, artefact control for SMM compound annotation, primary screen (AID 1147).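 Further: signal reflects streptavidin binding to arrayed compounds as a control protein.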 To be noted: higher = more signal.
Experiment [7] can be described thus: probe aInhba binding on compound microarray – biochemical, small-molecule microarray, 635/667 nm fluorescence, primary screen (AID 1148).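 Further: score merges 667nm spot fluorescence with signal-to-noise for antibody binding to printed compounds.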 To be noted: higher = more signal.
Experiment [8] has as its target Torsin-1A (Homo sapiens) (UniProt O14656). Nature of the experiment: TOR1A wild-type binding on microarray – cell lysate, small-molecule microarray, lysate, 635/667 nm, primary screen (AID 1149). To be noted: COS7 hTOR1A-WT lysate, 635 nm fluorescence, higher = more signal.
The target is the same in experiment [9]. Nature of the experiment: torsin A mutant lysate binding on microarrays – cell lysate, small-molecule microarray, COS7 lysate, 635/667 nm fluorescence, primary screen (AID 1150).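 Further: score pools 667 nm emission and signal to noise measuring lysate protein binding.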 The following applies: COS7 hTOR1A mutant lysate, 635 nm fluorescence, higher = more signal.
Experiment [10] relates to Sonic hedgehog protein (Shh). Nature of the experiment: Sonic hedgehog microarray binding compounds – biochemical, small-molecule microarray, 635/667 nm fluorescence, primary screen (AID 1151).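 Further: Shh protein binding to compounds spotted on small-molecule microarray slides; score combines spot fluorescence intensity with signal-to-noise across triplicate slides.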 The following applies: 635 nm fluorescence, higher = more signal.
Experiment [11] can be described thus: optical density shifts of acrAB sulA E. coli – strain DRC41, OD650, 48 h, E. coli filamentation inducer project, primary screen (AID 1152).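 Further: E. coli MC1000 strain DRC41 lacking acrAB efflux pump and sulA.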 The following applies: higher = more signal, called active from +8 up or from −8 down.
A short description of experiment [12]: probe aLefty1 binding on compound microarray – biochemical, small-molecule microarray, 635/667 nm fluorescence, primary screen (AID 1153).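 Further: score merges spot fluorescence with signal-to-noise ratio from the scanned slide images.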 To be noted: higher = more signal.
Experiment [13] in a line: plasmodial surface anion channel blockers, osmotic lysis – cell-based, P. falciparum Indochina, OD700, 1 h, primary screen (AID 1154). The following applies: P. falciparum Indochina infected RBC osmotic lysis, higher = more signal, called active from +8 up or from −8 down.
The nature of experiment [14]: plasmodial surface anion channel blockers, osmotic lysis – cell-based, P. falciparum Indochina, OD700, 2 h, primary screen (AID 1155).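 Further: lysis reports solute entry through the parasite surface anion channel PSAC.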 To be noted: P. falciparum Indochina infected erythrocytes, higher = more signal, called active from +8 up or from −8 down.
Experiment [15] in a line: changes in parasitized red cell lysis, either direction – P. falciparum Indochina, OD700, 3 h, PSAC antagonist project, primary screen (AID 1156). To be noted: P. falciparum-infected erythrocytes, osmotic lysis, higher = more signal, called active from +8 up or from −8 down.
Experiment [16] is described as follows: plasmodial surface anion channel blockers, osmotic lysis – cell-based, P. falciparum Indochina, OD700, 18 h, primary screen (AID 1157). The following applies: P. falciparum Indochina infected erythrocytes, osmotic lysis OD700, 18 h; higher = more signal, called active from +8 up or from −8 down.
The nature of experiment [17]: S6 kinase pathway phospho-S6 level changes – cell-based, A549, cytoblot, luminescence, serum-stimulated, primary screen (AID 1158).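 Further: serum-stimulated A549 lung adenocarcinoma cells; signal is phosphorylated S6 detected by cytoblot immunostaining with HRP secondary.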 The following applies: 5 h, higher = more signal.
Experiment [18] concerns the target NADPH oxidase 2 (Homo sapiens) (UniProt P04839). Nature of the experiment: compounds shifting NOX2 Amplex Red fluorescence – cell-based, HEK293-NOX2, PMA-stimulated, NOX inhibitor project, primary screen (AID 1159). Further: test concentration not given here. To be noted: 45 min, higher = more signal, called active from +8 up or from −8 down.
The target of experiment [19] is NADPH oxidase 4 (Homo sapiens) (UniProt Q9NPH5). Description: compounds shifting NOX4 Amplex Red fluorescence – cell-based, HEK293-NOX4, tetracycline-induced, NOX inhibitor project, primary screen (AID 1160). The following applies: HEK293-NOX4, Amplex Red H2O2 fluorescence, 45 min; higher = more signal, called active from +8 up or from −8 down.
In experiment [20] the target is NADPH oxidase 5 (Homo sapiens) (UniProt Q96PH1). Nature of the experiment: compounds shifting NOX5 Amplex Red fluorescence – cell-based, HEK293-NOX5, NOX inhibitor project, primary screen (AID 1161). The following applies: HEK293-NOX5, ionomycin, 45 min, higher = more signal.

Active and inactive are the calls of the source. Unless noted, how the calls were made is not given here.

NADPH oxidase 5 (Homo sapiens), sequence (Q96PH1 whole entry, looked up): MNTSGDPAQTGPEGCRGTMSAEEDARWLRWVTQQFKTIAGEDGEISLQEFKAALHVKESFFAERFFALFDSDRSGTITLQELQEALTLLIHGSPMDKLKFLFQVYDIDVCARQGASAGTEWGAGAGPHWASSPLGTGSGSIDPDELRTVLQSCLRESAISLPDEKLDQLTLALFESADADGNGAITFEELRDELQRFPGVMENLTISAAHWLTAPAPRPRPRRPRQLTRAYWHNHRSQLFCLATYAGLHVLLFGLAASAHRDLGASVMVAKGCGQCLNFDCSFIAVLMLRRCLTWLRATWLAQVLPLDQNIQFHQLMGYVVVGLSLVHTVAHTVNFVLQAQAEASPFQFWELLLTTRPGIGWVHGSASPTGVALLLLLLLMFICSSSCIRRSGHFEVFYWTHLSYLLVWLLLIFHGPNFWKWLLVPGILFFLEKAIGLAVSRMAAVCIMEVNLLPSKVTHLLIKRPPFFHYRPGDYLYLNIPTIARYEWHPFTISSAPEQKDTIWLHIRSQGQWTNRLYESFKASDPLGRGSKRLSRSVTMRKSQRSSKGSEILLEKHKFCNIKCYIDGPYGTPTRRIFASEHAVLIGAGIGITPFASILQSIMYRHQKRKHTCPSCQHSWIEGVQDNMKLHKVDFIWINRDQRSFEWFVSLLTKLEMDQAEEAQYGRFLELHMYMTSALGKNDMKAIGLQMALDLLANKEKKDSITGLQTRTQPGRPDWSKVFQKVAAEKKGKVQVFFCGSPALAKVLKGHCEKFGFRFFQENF
NADPH oxidase 2 (Homo sapiens), sequence (P04839 whole entry, looked up): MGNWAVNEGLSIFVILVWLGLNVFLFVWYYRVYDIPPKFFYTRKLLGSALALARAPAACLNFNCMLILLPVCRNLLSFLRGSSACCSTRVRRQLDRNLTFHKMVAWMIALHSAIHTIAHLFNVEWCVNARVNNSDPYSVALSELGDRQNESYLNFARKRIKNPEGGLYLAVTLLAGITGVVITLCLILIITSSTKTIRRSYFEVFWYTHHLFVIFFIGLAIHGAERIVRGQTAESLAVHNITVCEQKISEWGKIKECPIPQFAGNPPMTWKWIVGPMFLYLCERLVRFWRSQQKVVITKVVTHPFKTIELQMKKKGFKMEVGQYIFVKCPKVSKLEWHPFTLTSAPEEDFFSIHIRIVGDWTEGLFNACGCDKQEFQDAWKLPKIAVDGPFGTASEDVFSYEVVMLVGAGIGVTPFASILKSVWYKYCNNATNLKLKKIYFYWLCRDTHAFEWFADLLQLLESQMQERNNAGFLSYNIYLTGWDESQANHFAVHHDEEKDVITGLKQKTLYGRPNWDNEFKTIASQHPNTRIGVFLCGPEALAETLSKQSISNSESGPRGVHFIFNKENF
NADPH oxidase 4 (Homo sapiens), sequence (Q9NPH5 whole entry, looked up): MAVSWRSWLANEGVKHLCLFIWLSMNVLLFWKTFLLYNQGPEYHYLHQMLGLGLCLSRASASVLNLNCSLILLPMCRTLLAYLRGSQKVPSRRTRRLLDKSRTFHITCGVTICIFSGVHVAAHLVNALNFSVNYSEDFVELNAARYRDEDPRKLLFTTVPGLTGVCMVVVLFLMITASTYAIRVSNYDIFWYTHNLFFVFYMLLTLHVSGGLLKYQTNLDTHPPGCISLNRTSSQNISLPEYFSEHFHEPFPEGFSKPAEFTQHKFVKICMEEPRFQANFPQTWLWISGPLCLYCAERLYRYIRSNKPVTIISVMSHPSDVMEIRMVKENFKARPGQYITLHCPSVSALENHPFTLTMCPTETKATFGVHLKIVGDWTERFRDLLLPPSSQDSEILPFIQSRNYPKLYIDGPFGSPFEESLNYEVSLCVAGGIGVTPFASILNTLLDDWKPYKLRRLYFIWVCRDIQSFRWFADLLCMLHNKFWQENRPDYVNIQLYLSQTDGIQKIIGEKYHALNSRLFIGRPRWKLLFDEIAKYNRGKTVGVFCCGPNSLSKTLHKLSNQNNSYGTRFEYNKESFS
Streptavidin (Streptomyces avidinii), sequence (P22629 whole entry, looked up): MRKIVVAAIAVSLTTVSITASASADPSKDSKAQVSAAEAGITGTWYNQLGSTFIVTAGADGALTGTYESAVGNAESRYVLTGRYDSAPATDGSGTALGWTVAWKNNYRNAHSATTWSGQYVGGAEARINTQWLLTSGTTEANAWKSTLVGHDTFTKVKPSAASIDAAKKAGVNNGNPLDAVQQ
Torsin-1A (Homo sapiens), sequence (O14656 whole entry, looked up): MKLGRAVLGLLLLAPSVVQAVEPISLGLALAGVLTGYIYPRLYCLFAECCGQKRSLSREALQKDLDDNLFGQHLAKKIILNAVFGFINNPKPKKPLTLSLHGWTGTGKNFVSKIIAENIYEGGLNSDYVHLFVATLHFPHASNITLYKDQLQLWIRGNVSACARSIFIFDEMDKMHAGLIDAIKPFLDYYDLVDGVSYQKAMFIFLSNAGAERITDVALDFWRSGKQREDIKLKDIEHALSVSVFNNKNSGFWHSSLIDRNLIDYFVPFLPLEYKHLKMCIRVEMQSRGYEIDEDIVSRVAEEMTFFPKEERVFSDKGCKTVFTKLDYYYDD

Take `C=C(C(=O)CC[C@@H](OC(=O)c1ccccc1-c1ccccc1C(=O)O)c1ccc(CO)o1)C(C)C`: the composite z-score in [1] is 0.389; in experiment [6], -0.539; in experiment [7] it was 0.0051; with Torsin-1A (Homo sapiens) [8], 1.28; with Torsin-1A (Homo sapiens) [9], 0.317; in experiment [10] it was 1.65. In [12], this compound yielded a composite z-score of 0.0945. Also, the z-score is -0.115 (inactive) in [2]; -0.306 (inactive) in experiment [3]; 1.47 (inactive) in [4]; 1.73 (inactive) in [5]; -0.796 (inactive) in experiment [11]; 0.897 (inactive) in [13]. In addition, the z-score in experiment [14] was 0.192 (inactive); in experiment [15], 0.365 (inactive); in [16], 0.0861 (inactive); in experiment [17], -0.535; in experiment [18], 1 (inactive); in experiment [19], -0.593 (inactive). The z-score in experiment [20] was -0.213.

As to `C=CCOC(=O)[C@@H]1[C@H]2C(=O)O[C@H](c3ccccc3)[C@H](c3ccccc3)N2[C@H](c2ccc(OCCOC(=O)[C@H]3C[C@H]4C(=O)N[C@@H](CCCCN(C)C)C(=O)N4[C@H]3c3cccc(OCCO)c3)cc2)[C@@]12C(=O)Nc1ccccc12`, the composite z-score in [1] is -0.234; in experiment [6], 1.61; in [7], -0.141; in the experiment with Torsin-1A (Homo sapiens) [8], 1.2; with Torsin-1A (Homo sapiens) [9] it was 0.824; in experiment [10], 0.769. The compound also displayed a composite z-score in [12] of 0.464. Moreover, the z-score in [2] was 0.132 (inactive); in experiment [3], -0.306 (inactive); in experiment [4] it was -0.394 (inactive); in experiment [5] it was -0.647 (inactive); in [11] it was 0.171 (inactive); in [13], 0.323 (inactive). The z-score is 0.0285 (inactive) in experiment [14]; -0.703 (inactive) in [15]; 0.0555 (inactive) in [16]; -0.547 in experiment [17]; 0.209 (inactive) in experiment [18]; -0.186 (inactive) in experiment [19]. Besides, in experiment [20], the z-score is -0.538.

As to `COCCOC(=O)N1C(=O)[C@@]2(c3cc(C#CCNC(N)=O)ccc31)[C@H](c1ccc(O)cc1)N1[C@H](c3ccccc3)[C@H](c3ccccc3)OC(=O)[C@H]1[C@@H]2C(=O)N1CCc2cc(OC)c(OC)cc2C1`, the composite z-score in experiment [1] was 0.0981; in experiment [6], 0.468; in experiment [7] it was -0.0448; with Torsin-1A (Homo sapiens) [8] it was -0.0669; with Torsin-1A (Homo sapiens) [9], 0.148; in [10] it was 0.97. In addition, the composite z-score in experiment [12] amounted to 0.208. The z-score in experiment [2] was -0.483 (inactive); in experiment [3] it was 0.389 (inactive); in experiment [4], -0.0515 (inactive); in [5], -0.379 (inactive); in experiment [11], -0.872 (inactive); in [13], 1.67 (inactive). Also, the z-score was 0.13 (inactive) in experiment [14]; 0.018 (inactive) in experiment [15]; 0.148 (inactive) in experiment [16]; -0.0879 in experiment [17]; 1.15 (inactive) in [18]; -0.909 (inactive) in [19]. The z-score in experiment [20] was found to be 0.891.

`CN1C(=O)C2C=CC(C(O)c3cccs3)N(N(c3ccccc3)c3ccccc3)C2C1=O` (stereo not given): the composite z-score in experiment [1] was -0.0276; in [6], 0.827; in experiment [7], 0.0422; with Torsin-1A (Homo sapiens) [8] it was 1.75; with Torsin-1A (Homo sapiens) [9] it was 0.0109; in experiment [10], -0.287. This compound also registered a composite z-score in experiment [12] of 0.25. The z-score in [2] was 0.114 (inactive); in experiment [3] it was -0.176 (inactive); in experiment [4], 1.21 (inactive); in [5], -0.324 (inactive); in [11] it was -0.822 (inactive); in experiment [13] it was 0.929 (inactive). In addition, the z-score was 1 (inactive) in experiment [14]; 0.157 (inactive) in experiment [15]; 0.556 (inactive) in [16]; -0.967 in experiment [17]; -0.915 (inactive) in experiment [18]; -1.84 (inactive) in experiment [19]. In [20], the z-score is -1.25.

`COC(=O)c1c2oc(c1C(=O)OC)C(=O)N[C@H](Cc1ccccc1)Cn1cc(nn1)C1(CCCCC1)NC(=O)N[C@H](CO)CC2`: the composite z-score in experiment [1] was 0.075; in experiment [6], -0.626; in [7], 0.161; in the experiment with Torsin-1A (Homo sapiens) [8] it was 0.3; with Torsin-1A (Homo sapiens) [9] it was 0.29; in experiment [10], 1.52. The composite z-score in experiment [12] is -0.104. Further, the z-score was 0.0261 (inactive) in [2]; -0.72 (inactive) in [3]; 8.64 (active) in experiment [4]; 0.334 (inactive) in experiment [5]; 2.53 (inactive) in experiment [11]; 0.96 (inactive) in [13]. Moreover, the z-score in experiment [14] was 0.166 (inactive); in experiment [15], 0.789 (inactive); in [16], 0.286 (inactive); in experiment [17], 0.274; in experiment [18] it was -0.0295 (inactive); in [19], 1.77 (inactive). In addition, in [20], the z-score was determined as 0.431.

In the case of `COc1ccc(C(=O)Nc2ccc(CN3C(=O)[C@@]4(O[C@@H](CC(=O)N(CCO)Cc5ccccc5)[C@H]([Si](C)(C)c5ccc(OC)cc5)[C@H]4C)c4ccccc43)cc2)cc1`, the composite z-score in [1] was 0.353; in [6], 0.675; in experiment [7], -0.179; in the experiment with Torsin-1A (Homo sapiens) [8] it was 0.438; in the experiment with Torsin-1A (Homo sapiens) [9], -0.0394; in experiment [10], 1.59. Besides, in experiment [12], the composite z-score is -0.115. The z-score in [2] is -5.7 (inactive); in [3], -0.376 (inactive); in experiment [4] it was -0.533 (inactive); in [5] it was -0.0361 (inactive); in experiment [11] it was 1.73 (inactive); in experiment [13], 16.6 (active). Further, the z-score in experiment [14] was 2.82 (inactive); in [15], 0.467 (inactive); in experiment [16] it was -0.236 (inactive); in experiment [17], 1.21; in experiment [18], 1.06 (inactive); in [19], 1.39 (inactive). For the same compound, the z-score in experiment [20] came to 2.59.

The record behind these values is PubChem BioAssay.
